Reference: PubChem BioAssay (NCATS)
Several values for one entry are separate records, joined by “and”; a condition that tells them apart may be missing. Equal entries are not always repeated. Inconclusive results are not listed. Activity calls are given as the source filed them. Calls follow the shape of the dose curve; as a rule, active = well fitted curve in the direction sought with a large enough effect; inconclusive = small, poorly fitted or top-dose-only effect, or another doubt; inactive = no such curve, though single readings can be large; an effect the other way counts as inactive or inconclusive.

Assays:
[1] = Viability qHTS for spleen associated tyrosine kinase inhibitor (SYKi) naive MV4-11 cells (AID 1963823); also: nearly all actives have a fitted effect of over 40% in size
Summary of the method: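 Viability of MV4-11 AML cells lacking prior SYK inhibitor exposure is scored by CellTiter-Glo luminescence following 72 hr compound incubation at 37 C, 5% CO2, seeded at 500 cells per well.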

[2] = Viability qHTS for spleen associated tyrosine kinase inhibitor (SYKi) drug resistant MV4-11 cells (AID 1963824); also: nearly all actives have a fitted effect of over 35% in size
Summary of the method: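 SYK-inhibitor-resistant MV4-11 AML cells were seeded at 500 per well onto compound and cultured 72 hours (37 °C, 5% CO2). CellTiter-Glo was then added, and after 10 min at room temperature, luminescence gave viability.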

[3] = Quantitative highthroughput screen to assess conditional lethalithy of NOMO1 cells grown in RPMI1640 with untreated serum (RPMI+s) (AID 1963876); also: nearly all actives have a fitted effect of over 35% in size;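 as to Viability: 100% = DMSO wells and 0% = empty wells without cells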
Summary of the method: (§1)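 Each medium arm—HPLM with 10% dialyzed FBS, or RPMI1640 with 5 mM glucose and 10% untreated or dialyzed FBS—was screened against an 11-point, 3-fold compound titration for 48 h at 37 °C, with CellTiter-Glo luminescence as endpoint.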

[4] = Quantitative highthroughput screen to assess conditional lethalithy of NOMO1 cells grown in RPMI1640 with dialyzed fetal bovine serum (RPMI+ds) (AID 1963877); also: nearly all actives have a fitted effect of over 30% in size;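 as to Viability: series mostly up to about 46 µM; 100% = DMSO control wells and 0% = empty wells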
Summary of the method: as §1

[5] = Quantitative highthroughput screen to assess conditional lethalithy of NOMO1 cells grown in Human Plasma-Like Medium with dialyzed fetal bovine serum (HPLM+ds) (AID 1963878); also: nearly all actives have a fitted effect of over 35% in size;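 as to Viability: 100% = DMSO wells and 0% = empty wells on each plate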
Summary of the method: as §1

[6] = Quantitative highthroughput screen to assess conditional lethalithy of P12 Ichikawa cells grown in RPMI1640 with dialyzed fetal bovine serum (RPMI+ds) (AID 1963880); conditions: Potency: P12-Ichikawa viability; also: nearly all actives have a fitted effect of over 35% in size;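 as to Viability: 100% = DMSO wells and 0% = empty wells on each plate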
Summary of the method: as §1

[7] = Quantitative highthroughput screen to assess conditional lethalithy of P12 Ichikawa cells grown in RPMI1640 with untreated serum (RPMI+s) (AID 1963881); conditions: Potency: viability; also: nearly all actives have a fitted effect of over 35% in size;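 as to Viability: series mostly up to about 46 µM; 100% = DMSO wells and 0% = empty wells without cells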
Summary of the method: as §1

[8] = Quantitative highthroughput screen to assess conditional lethalithy of SEM cells grown in RPMI1640 with unreated serum (RPMI+s) (AID 1963883); also: nearly all actives have a fitted effect of over 35% in size;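 as to Viability: 100% = DMSO wells and 0% = empty wells without cells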
Summary of the method: as §1

[9] = Quantitative highthroughput screen to assess conditional lethalithy of SEM cells grown in RPMI1640 with dialyzed fetal bovine serum (RPMI+ds) (AID 1963884); also: nearly all actives have a fitted effect of over 35% in size;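 as to Viability: series mostly up to about 46 µM; 100% = DMSO control wells and 0% = empty wells without cells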
Summary of the method: as §1

[10] = Cellular viability qHTS for adrenocortical cancer (ACC) cell line SW-13 (AID 1963989); conditions: SW-13 ACC cells viability, CellTiter-Glo, 48 h; activity (max response): active compounds read low; also: nearly all actives have a fitted effect of over 65% in size;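 as to activity (max response): cells grown in serum-free medium with ITS supplement; % is scaled to controls: 0 for no effect and ±100 for the full control effect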
Summary of the method: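 Here, serum-free SW-13 cultures were dosed up to 46 uM. Following 48 h, ATP-dependent luminescence (CellTiter-Glo) reported viable cells, and logistic modeling produced IC50 values.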

[11] = Cellular viability qHTS for adrenocortical cancer (ACC) cell line NCI-H295R (AID 1963990); also: nearly all actives have a fitted effect of over 60% in size
Summary of the method: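 Viability of NCI-H295R after 48 h of treatment (final up to 46 uM) measured through cellular ATP luminescence.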

[12] = Quantitative highthroughput screen to assess conditional lethalithy of SEM cells grown in Human Plasma-Like Medium with dialyzed fetal bovine serum (HPLM+ds) (AID 1963882); also: nearly all actives have a fitted effect of over 35% in size; as to Viability: series mostly up to about 46 µM
Summary of the method: as §1

[13] = Quantitative highthroughput screen to assess conditional lethalithy of P12 Ichikawa cells grown in Human Plasma-Like Medium with dialyzed fetal bovine serum (HPLM+ds) (AID 1963879); conditions: Potency: viability; also: nearly all actives have a fitted effect of over 35% in size; as to Viability: series mostly up to about 46 µM
Summary of the method: as §1
Potency is read from the fitted curve at half-maximal effect.

C[C@H]1COC2=C1C(=O)C(=O)c1c2ccc2c1CCCC2(C)C
active: Potency [1] 5.9 µM | Potency [2] 5.25 µM | Potency [8] 2.35 µM | Potency [9] 13.2 µM
inactive: Potency [3] | Potency [4] | Potency [5] | Potency [6] | Potency [7] | activity (max response) [10] -2.17%

COc1cc(Nc2ncc(F)c(Nc3ccc4c(n3)N(COP(=O)(O)O)C(=O)C(C)(C)O4)n2)cc(OC)c1OC
inactive: Potency [3] | Potency [4] | Potency [5] | Potency [6] | Potency [7]
active: Potency [1] 92 nM and 259 nM and 83.3 nM | Potency [2] 130 nM and 461 nM and 148 nM | Potency [10] 14.1 µM | Potency [11] 15.8 µM

O=C1CCC[C@@H]2[C@H]3CCC[N+]4([O-])CCC[C@@H](CN12)[C@@H]34 (some centres not stated)
active: Potency [3] 8.33 µM | Potency [4] 7.43 µM | Potency [5] 5.9 µM | Potency [12] 6.62 µM | Potency [8] 7.43 µM
inactive: Potency [1] | Potency [2] | Potency [6] | Potency [7] | activity (max response) [10] -8.5% | Potency [11]

C[C@@H](NCc1cc2ccccc2[nH]1)c1cccc2ccccc12
inactive: Potency [3] | Potency [4] | Potency [5] | Potency [6] | Potency [7]
active: Potency [1] 6.61 µM | Potency [2] 7.42 µM | Potency [10] 25.1 µM | Potency [11] 12.6 µM

COc1ccc2c(c1)c(CC(=O)O)c(C)n2C(=O)c1ccc(Cl)cc1
inactive: Potency [1] | Potency [2] | Potency [3] | Potency [4] | Potency [5] | Potency [6] | Potency [7] | Potency [12] | Potency [8] | Potency [9] | activity (max response) [10] -9.65% and -2.21% | Potency [11]

CC#C[C@]1(O)CC[C@H]2[C@@H]3CCC4=CC(=O)CCC4=C3[C@@H](c3ccc(N(C)C)cc3)C[C@@]21C
active: Potency [1] 18.6 µM | Potency [2] 21.1 µM and 16.6 µM | Potency [3] 6.62 µM | Potency [4] 7.43 µM | Potency [5] 8.33 µM | Potency [13] 9.35 µM | Potency [11] 20.6 µM and 25.1 µM

CC(C)Oc1cc(Nc2nc(N[C@@H](C)c3ccc(F)cn3)ncc2Cl)[nH]n1
active: Potency [1] 0.058 µM | Potency [2] 372 nM and 46.1 nM | Potency [3] 0.935 µM | Potency [4] 0.833 µM | Potency [13] 0.833 µM | Potency [8] 0.526 µM
inactive: Potency [5] | activity (max response) [10] -7.04% | Potency [11]

NCCc1cnc[nH]1
inactive: Potency [2] | Potency [3] | Potency [4] | Potency [5] | Potency [6] | Potency [7] | Potency [12] | activity (max response) [10] 7.56% and -0.338% | Potency [11]
active: Potency [1] 13.3 µM

NCCS(=O)(=O)O
inactive: Potency [1] | Potency [2] | Potency [3] | Potency [4] | Potency [5] | Potency [13] | Potency [7] | Potency [8] | Potency [9] | activity (max response) [10] 6.15% and -3.63% | Potency [11]

O=C(O)CCCCCC(=O)NN=C1CCCC1
inactive: Potency [1] | Potency [2] | Potency [3] | Potency [4] | Potency [5] | Potency [6] | Potency [7] | Potency [12] | Potency [8] | Potency [9] | Potency [11]

Fc1ccc(CNc2ncnc3ccc(F)cc23)cc1
active: Potency [1] 2.06 µM | Potency [2] 1.84 µM | Potency [6] 11.8 µM
inactive: Potency [3] | Potency [4] | Potency [5] | Potency [12] | Potency [8] | Potency [9]

Cc1nc(Nc2n[nH]c3c2CN(C(=O)N[C@H](CN(C)C)c2ccccc2)C3(C)C)c2sccc2n1
active: Potency [1] 0.0132 µM | Potency [2] 0.0118 µM | Potency [3] 1.32 µM | Potency [4] 3.72 µM | Potency [5] 1.48 µM | Potency [6] 1.48 µM | Potency [7] 1.66 µM | Potency [12] 0.743 µM | Potency [8] 0.332 µM | Potency [10] 3.16 µM | Potency [11] 28.2 µM

CCCn1c(=O)c2[nH]c(C34CC5CC3C[C@@H](C5)C4)nc2n(CCC)c1=O
inactive: Potency [3] | Potency [4] | Potency [5] | Potency [6] | Potency [7] | Potency [12] | activity (max response) [10] -4.88%
active: Potency [1] 18.6 µM | Potency [2] 16.6 µM

Clc1ccc(C(Cn2ccnc2)OCc2c(Cl)cccc2Cl)c(Cl)c1 (configuration not stated)
active: Potency [1] 16.8 µM and 8.33 µM | Potency [2] 21.1 µM and 8.33 µM | Potency [11] 25.1 µM
inactive: Potency [3] | Potency [4] | Potency [5] | Potency [13] | Potency [12] | Potency [8] | Potency [9]

N#Cc1c(N(CC(=O)O)CC(=O)O)sc(C(=O)O)c1CC(=O)O
active: Potency [13] 16.6 µM | Potency [12] 13.2 µM
inactive: Potency [1] | Potency [2] | Potency [3] | Potency [4] | Potency [5] | activity (max response) [10] 0.42% | Potency [11]
